Screening data from PubChem BioAssay.
Mtb UGM inh: M. tuberculosis UGM enzyme inhibitors, primary screen, biochemical, fluorescence polarization, single point | AID 504406, 2011 | UDP-galactopyranose mutase (Mycobacterium tuberculosis (strain ATCC 25618 / H37Rv)), … | 320,000 tested, 0.06% active | purified UGM, fluorescence polarization probe displacement | inhibition, % at 10 µM; in the data active means inhibition above about 10%, passing the limit was not always enough
FadD28 FP inh: inhibitors of FadD28 bisubstrate probe binding, primary screen, biochemical, fluorescence polarization, single point; Mycobacterium tuberculosis FadD28 fatty-acid-AMP ligase; inhibition, % at 12.5 µM; 360,000 tested, 0.22% active; in the data active means inhibition above about 8.5%, passing the limit was not always enough
Mtb hypoxia inh: PubChem AID 1159583 | M. tuberculosis hypoxia-regulated fluorescent reporter, fluorescence | fluorescence inhibition, % (no concentration beside the values) | 300,000 tested, 0.1% active; in the data active means fluorescence inhibition mostly above about 23%, no sharp cut-off; inactive means mostly below about 17%
Mtb FBA inh: Mtb FBA enzyme inhibitors, primary screen, biochemical, fluorescence, strain H37Rv; 360,000 tested, 2.3% active; purified M. tuberculosis FBA, fluorescence read-out; inhibition, % at 1 µM; Fructose-bisphosphate aldolase (Mycobacterium tuberculosis (strain ATCC 25618 / H37Rv)), …; in the data active means inhibition above about 27%;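 further: 0% = vehicle and 100% = reference inhibitor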
Target sequence (P9WQA3 whole entry, looked up): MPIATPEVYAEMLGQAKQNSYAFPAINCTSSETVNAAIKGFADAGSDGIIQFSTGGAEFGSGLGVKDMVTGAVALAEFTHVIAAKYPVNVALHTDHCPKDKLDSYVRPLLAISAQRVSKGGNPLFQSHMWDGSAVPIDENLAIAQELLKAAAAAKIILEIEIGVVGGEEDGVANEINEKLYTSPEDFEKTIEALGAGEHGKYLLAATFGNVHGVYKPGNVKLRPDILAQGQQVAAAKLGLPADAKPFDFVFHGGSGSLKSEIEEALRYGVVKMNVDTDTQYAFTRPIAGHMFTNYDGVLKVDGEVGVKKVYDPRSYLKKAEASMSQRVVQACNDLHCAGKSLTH
Rv3671c protease: Rv3671c serine protease inhibitors, primary screen, biochemical, fluorescence polarization, M. tuberculosis H37Rv | 320,000 tested, 0.048% active | inhibition, % at 5.96 µM | P9WHR9; in the data active means inhibition above about 38%;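 further: extracellular domain of Rv3671c used as enzyme; 0% = enzyme with DMSO and 100% = no enzyme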
GDH-TPI inh: GDH-TPI coupling enzyme inhibitors, primary screen, artefact control for M. tuberculosis FBA inhibitor project, biochemical, absorbance, full deck; 360,000 tested, 1.2% active; inhibition, % at 4.8 µM; AID 588335, 2011; GDH-TPI coupled enzyme counterscreen, NADH absorbance; in the data active means inhibition above about 30%;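 further: 0% = DMSO wells and 100% = wells lacking the enzyme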
The depositor's hits bear a star. This is a sample that favours compounds with a hit; in the whole collection about 3.5% have one here.

How did COC(=O)C(C)NC(=O)C=Cc1ccc(OC)cc1 (stereo not given) do in these assays?
Mtb hypoxia inh: 1

How did CCN(CC)C(=O)c1ccccc1NS(C)(=O)=O do in these assays?
Mtb UGM inh: 0; FadD28 FP inh: -2; Mtb hypoxia inh: 5; Mtb FBA inh: -1; Rv3671c protease: 7; GDH-TPI inh: -1

How did Nc1cc(Cl)c2nonc2c1[N+](=O)[O-] do in these assays?
Mtb UGM inh: 2; FadD28 FP inh: -16; Mtb hypoxia inh: 40*; Mtb FBA inh: -5; Rv3671c protease: -14; GDH-TPI inh: -2

What do the screens show for `CCOC(=O)c1sc(=S)n(C)c1NC(=O)c1ccc(C(C)(C)C)cc1`?
Mtb UGM inh: 0; FadD28 FP inh: -3; Mtb hypoxia inh: 13; Mtb FBA inh: 0; Rv3671c protease: -4; GDH-TPI inh: 41*

What do the screens show for `CCOc1ccc(C(=O)Nc2nnc(SCC(=O)NCC3CCCO3)s2)cc1` (stereo not given)?
Mtb UGM inh: 1; FadD28 FP inh: 0; Mtb hypoxia inh: 1; Mtb FBA inh: 1; Rv3671c protease: -6; GDH-TPI inh: 38*

How did CC(C)C1S/C(=N/N=Cc2ccco2)NC1=O (stereo not given) do in these assays?
Mtb hypoxia inh: 3

How did CCN(Cc1ccccc1)c1ccc(/C=N/N2CCOCC2)cc1 do in these assays?
Mtb UGM inh: 2; FadD28 FP inh: 0; Mtb FBA inh: 1; Rv3671c protease: 9; GDH-TPI inh: 28

What do the screens show for `O=c1oc(CCO)cc2ccc(-c3ccc4[nH]ccc4c3)cc12`?
Mtb UGM inh: 0; FadD28 FP inh: -2; Mtb hypoxia inh: -5; Mtb FBA inh: 5; Rv3671c protease: -2; GDH-TPI inh: 14

How did NC(=O)NN=Cc1ccc2cccc(OCc3ccccc3)c2n1 do in these assays?
Mtb hypoxia inh: 6

What do the screens show for `CC(/C=N/n1c(-c2n[nH]c3c2CCC3)n[nH]c1=S)=C\c1ccco1`?
Mtb UGM inh: -1; FadD28 FP inh: -2; Mtb FBA inh: 1; Rv3671c protease: 0; GDH-TPI inh: 45*

How did COc1ccc(-c2c(-c3cc(OC)cc(OC)c3)n(C)c3ccc(-c4cccc5[nH]ccc45)cc23)cc1 do in these assays?
Mtb UGM inh: 2; FadD28 FP inh: -2; Mtb hypoxia inh: 14; Mtb FBA inh: 121*; Rv3671c protease: -2; GDH-TPI inh: 28

What do the screens show for `CC(/C=C1\SC(=O)N(CC(=O)Nc2cccc(O)c2)C1=O)=C\c1ccccc1`?
Mtb UGM inh: -2; FadD28 FP inh: 4; Mtb hypoxia inh: 1; Mtb FBA inh: 2; Rv3671c protease: -78; GDH-TPI inh: 33*

Results for COc1ccc(OC)c(N=c2oc3cc(O)ccc3cc2C(N)=O)c1 ?
Mtb UGM inh: 1; FadD28 FP inh: 4; Mtb hypoxia inh: 0; Mtb FBA inh: 116*; Rv3671c protease: -6; GDH-TPI inh: 9

Results for COCCCNC(=S)N/N=C/c1ccc(O)cc1 ?
Mtb UGM inh: -2; FadD28 FP inh: 1; Mtb FBA inh: -1; Rv3671c protease: -3; GDH-TPI inh: 70*

What do the screens show for `O=C1NC(=O)N(CCc2ccc(F)cc2)C(=O)/C1=C/c1cccs1`?
Mtb UGM inh: -2; FadD28 FP inh: 0; Mtb hypoxia inh: -4; Mtb FBA inh: 4; Rv3671c protease: -19; GDH-TPI inh: 3

How did CN(C)S(=O)(=O)c1ccc(C(=O)Nc2nnc(SCC(=O)NCC3CCCO3)s2)cc1 (stereo not given) do in these assays?
Mtb UGM inh: 0; FadD28 FP inh: 0; Mtb hypoxia inh: -5; Mtb FBA inh: -2; Rv3671c protease: 1; GDH-TPI inh: 35*

How did COc1ccc(C(=O)N/N=C(\C)c2ccc3c(c2)C2C=CCC2C(c2ccccc2)N3)cc1 (stereo not given) do in these assays?
Mtb UGM inh: 3; FadD28 FP inh: -3; Mtb FBA inh: -2; Rv3671c protease: -2; GDH-TPI inh: 26

What do the screens show for `CCOC(=O)c1[nH]cnc1C(=O)Nc1cccc(OC)c1`?
Mtb UGM inh: 1; FadD28 FP inh: -3; Mtb hypoxia inh: -9; Mtb FBA inh: 3; Rv3671c protease: -1; GDH-TPI inh: 5

Results for COC(=O)C1=C(c2cccc(C#N)c2)CC2CCC1N2C(=O)NCCOc1ccccc1Cl (stereo not given) ?
Mtb hypoxia inh: 6
